# Assay results as given in PubChem BioAssay AID1220 (Sanford-Burnham Center for Chemical Genomics, 2008).
# Hit rate of the full screen: of about 190,000 compounds, about 1,300 (0.68%) were called active. No stated cut-off is given here; in the data, active means inhibition above about 50%; inactive means the rest. Many of the other results were omitted from the sample, so actives are more common in it than they were.
# Target: Mannose-6-phosphate isomerase (Homo sapiens) (UniProt P34949)
# Test: human PMI inhibitors, high substrate, primary screen, biochemical, fluorescence intensity, high mannose 6-phosphate (AID 1220)
# Settings: recombinant PMI enzyme, coupled fluorescence intensity; at 20 µM; active compounds read high
# Sequence of Mannose-6-phosphate isomerase (Homo sapiens) (P34949 whole entry, looked up): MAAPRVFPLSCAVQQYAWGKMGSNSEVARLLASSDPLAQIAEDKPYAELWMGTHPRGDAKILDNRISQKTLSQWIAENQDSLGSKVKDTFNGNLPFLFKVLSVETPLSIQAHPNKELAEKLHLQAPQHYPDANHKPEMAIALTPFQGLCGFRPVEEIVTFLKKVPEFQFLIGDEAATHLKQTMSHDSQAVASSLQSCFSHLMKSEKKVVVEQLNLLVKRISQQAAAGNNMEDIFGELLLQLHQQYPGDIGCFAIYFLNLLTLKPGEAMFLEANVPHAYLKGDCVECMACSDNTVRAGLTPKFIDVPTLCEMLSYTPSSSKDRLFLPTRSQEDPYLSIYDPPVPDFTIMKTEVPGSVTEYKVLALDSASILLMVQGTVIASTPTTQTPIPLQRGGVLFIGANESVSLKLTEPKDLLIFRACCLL
row,SMILES,inhibition
1,Clc1cccc(-c2nnc3sc(-c4ccc5c(c4)OCO5)nn23)c1,6% (inactive)
2,O=C(Nc1nc(-c2ccc(Cl)cc2Cl)cs1)c1ccc(OCC2CCCO2)cc1 (configuration not stated),11.1% (inactive)
3,CC(C)c1ccccc1NC(=S)NCc1ccccc1F,1.9% (inactive)
4,COc1ccc(N2C(=O)CC(Sc3nc4c(cc3C#N)CCC4)C2=O)cc1 (configuration not stated),57.1% (active)
5,CC(=O)Nc1ccc(S(=O)(=O)Nc2c(C)n(C)n(-c3ccccc3)c2=O)cc1,4.8% (inactive)
6,C=CCOc1c(Cl)cc(CNc2ccc(C)c(Cl)c2)cc1OC,12.6% (inactive)
7,COc1cccc(-n2c(N)c(C#N)c3ccc([N+](=O)[O-])cc3c2=O)c1,16.8% (inactive)
8,CCCn1c(C)cc(C(=O)COc2ccc(C)nc2[N+](=O)[O-])c1C,3.2% (inactive)
9,COc1cc(CC(C#N)(CO)c2nc3ccccc3[nH]2)ccc1OC(F)F (configuration not stated),16.3% (inactive)
10,COc1ccc(/C=N/NS(=O)(=O)c2ccc(C)cc2)cc1OC(=O)c1ccc(C)cc1,-3.5% (inactive)
11,O=[N+]([O-])c1ccc(C2Nc3cccc4cccc(c34)N2)cc1,14.6% (inactive)
12,S=C(NCc1ccc(Cl)c(Cl)c1)Nc1ccc2c(c1)OCO2,10.2% (inactive)
13,CCN(CC)C(=O)c1cn(CC)c(=O)c2cc(OC)c(OC)cc12,-0.2% (inactive)
14,Oc1[nH]c2ccccc2c1C=Nc1ccc2c(c1)OCO2,8.6% (inactive)
15,O=C(O)c1cn(Cc2cccnc2)c(=O)c2ccccc12,1.5% (inactive)
16,Cc1cccnc1NCc1ccc(O)c2ncccc12,63.6% (active)
17,CC(OC(=O)c1cccnc1)C(=O)Nc1ccc2c(c1)OCO2 (configuration not stated),2.7% (inactive)
18,Cc1ccc2[nH]c3c(=O)n(CCN4CCNCC4)cnc3c2c1,24.5% (inactive)
19,COc1ccc(-n2c(C)cc(/C=N/Nc3nnc(C)n3N)c2C)cc1,-12.8% (inactive)
20,CCOC(=O)Cc1csc(SCC(=O)NC(C)C23CC4CC(CC(C4)C2)C3)n1 (configuration not stated),51% (active)
21,CCOC(=O)/C=C/C(=O)OCC(=O)Nc1c(Cl)cccc1Cl,-9.4% (inactive)
22,N#CC1=C(N)N(c2ccccc2)C2=C(C(=O)CCC2)C1c1ccccc1 (configuration not stated),51.2% (active)
23,Cc1cc(O)c(C=Nc2ccc(Cl)cn2)c(=O)o1,-60.9% (inactive)
24,N#Cc1c2ccc(O)cc2n2ccccc12,62.6% (active)
25,Nc1ncc(Br)cc1N=Cc1ccccc1,24.6% (inactive)

row,SMILES,inhibition
1,Cc1cc(N2CCN(C)CC2)nc2ccc(NC(=S)N3CCN(c4ccc(Cl)cc4)CC3)cc12,41.7% (inactive)
2,Clc1ccc(-c2ccc(/C=N/Nc3cc(N4CCOCC4)nc(N4CCOCC4)n3)o2)cc1,54.5% (active)
3,c1ccc(COC2CCCN(Cc3nc(-c4cccs4)no3)C2)nc1 (configuration not stated),13.3% (inactive)
4,COc1cc(C(=O)O/N=C(\N)c2ccncc2)cc(OC)c1OC,-11.7% (inactive)
5,COc1cc(CNc2ccc(O)cc2)cc(Br)c1OCc1ccccc1F,57.4% (active)
6,O=C(CN1CCN(C2CCCCC2)CC1)Nc1ccc(Br)cc1,-11.2% (inactive)
7,N#CCCCN1C(=O)C(=C(C#N)C#N)c2ccccc21,59.5% (active)
8,O=C(O)c1cccc(NS(=O)(=O)c2ccc(Cl)c(C(=O)O)c2)c1,1.9% (inactive)
9,COc1ccc(C(=O)c2ccc(OC)c3cccc(O)c23)cc1OC,14.7% (inactive)
10,CCCC12CN3CCN(CC(C3)/C1=N\NC(=O)c1ccccc1Cl)C2,-11.2% (inactive)
11,Cc1ccn2c(=O)cc(C)nc2c1,9% (inactive)
12,Cc1cc(F)ccc1NCc1ccccc1[N+](=O)[O-],70% (active)
13,O=S(=O)(/N=C(/c1ccccc1)N1CCCCC1)c1ccccc1,7.7% (inactive)
14,Cc1cc(C)c(O)c(N)c1,61.3% (active)
15,O=C(Nc1ccc(Cl)cc1)N(Cc1nnc2n1CCCCC2)c1ccccc1,-8.1% (inactive)
16,COC(=O)CCSc1cc(NCCOC(C)=O)c([N+](=O)[O-])c2nonc12,43.1% (inactive)
17,O=C(NCc1ccc2c(c1)OCO2)Nc1ccc2nsnc2c1,26.7% (inactive)
18,CN(CCO)c1cc(N2CCC3(CC2)OCCO3)c2nonc2c1[N+](=O)[O-],34.9% (inactive)
19,CN1CCC/C1=C/C=C1\SC(=S)NC1=O,53.1% (active)
20,Cc1cc(C)nc(/N=C2\NC(=O)CC(C(=O)O)N2c2ccc(F)c(Cl)c2)n1 (configuration not stated),-5.5% (inactive)
21,Cc1ccc(S(=O)(=O)c2nc(-c3ccco3)oc2SCC(=O)NCC2CCCO2)cc1 (configuration not stated),18.4% (inactive)
22,O=C(N1CCOCC1)N(CCN1CCOCC1)Cc1cccc2ccccc12,6.2% (inactive)
23,Cc1ccc2cc(CCNC(=O)c3ccc(C)c([N+](=O)[O-])c3)c(=O)[nH]c2c1,-17% (inactive)
24,N#CC1=C(N)Oc2cc(O)c(C=Nc3ccccc3)cc2C1c1ccccc1 (configuration not stated),-4% (inactive)
25,Cc1ccc(NC(=O)c2ccc(-n3cccn3)nc2)cc1,51.4% (active)

row,SMILES,inhibition
1,CN1CCN(c2nc(-c3ccc(Cl)s3)cs2)CC1,-4.8% (inactive)
2,Cc1cccc(N2CCN(S(=O)(=O)c3cccc4nonc34)CC2C)c1 (configuration not stated),26.5% (inactive)
3,O=c1c2c([N+](=O)[O-])cc([N+](=O)[O-])cc2sn1-c1ccc(Br)cc1,104% (active)
4,Cn1c(C(=O)NC2CC2)cc2c(=O)n(C)c3ccccc3c21,0% (inactive)
5,C=CCN(C(=O)CCC(=O)Nc1cc(C)on1)C(C(=O)NC1CCCC1)c1cccnc1 (configuration not stated),12.1% (inactive)
6,CCOC(=O)c1c(-c2ccc(C)o2)csc1NC(=O)CN1CCCCC1,20.2% (inactive)
7,Cc1ccccc1-n1c(=O)c2ccccc2n2cnnc12,1.1% (inactive)
8,CCOC(=O)c1cccc(-c2ccc(C=O)o2)c1,7.1% (inactive)
9,COc1ccc(N2CCN(C(=O)c3cccc(F)c3)CC2)c([N+](=O)[O-])c1,11.8% (inactive)
10,COC(=O)Cc1ccc2oc(-c3cccnc3)nc2c1,1.9% (inactive)
11,CN(C)N1C(N)=C(C#N)C(c2ccsc2)C2=C1CCCC2=O (configuration not stated),61% (active)
12,N#CC(=C=[N-])C1=C(C#N)C(c2ccccc2F)C([n+]2ccccc2)C(O)(C2CC2)N1 (configuration not stated),21.1% (inactive)
13,CCC(=O)Nc1cccc2cccnc12,1.3% (inactive)
14,O=C(CN1C(=O)S/C(=C\c2ccc(O)cc2)C1=O)c1ccccc1,12.5% (inactive)
15,N#Cc1c(Nc2ccccc2)sc(C(=O)c2ccc(F)cc2)c1N,1.5% (inactive)
16,COC(=O)c1ccc(NC(=S)Nc2ccc(O)cc2)cc1,-3.3% (inactive)
17,COc1cc(-c2nnc(SCC(=O)OC3CCCCC3)o2)cc(OC)c1OC,5.5% (inactive)
18,NC(=O)C1CCN(c2ncccc2[N+](=O)[O-])CC1,-3.3% (inactive)
19,O=C(CSc1ccc(C(F)(F)F)cc1[N+](=O)[O-])Nc1ccc2ccccc2c1,10.8% (inactive)
20,NC(=O)C1(N2CCCCC2)CCN(Cc2ccc(F)cc2)CC1,1.7% (inactive)
21,O=C1c2ccccc2-c2onc3ccc(N4CCCC4)c1c23,62.6% (active)
22,COc1cc(/C=N/NC(=O)CC2(C)OCCCO2)ccc1OCc1ccccc1,2.4% (inactive)
23,O=C(Nc1cccnc1)C1CCCN(S(=O)(=O)c2ccccc2)C1 (configuration not stated),-2% (inactive)
24,Cc1ccccc1C(=O)NNC(=O)C12CC3CC(CC(C3)C1)C2,7% (inactive)
25,C#CCNC(=O)C1=C[C@@H](c2ccc(C(F)(F)F)cc2)C[C@@H](OCCCCO)O1,38.5% (inactive)

row,SMILES,inhibition
1,CCN(CC)CCCNC(=O)CSc1c2c(nc3cc(Cl)ccc13)CCCC2,-5.8% (inactive)
2,CC(C)C(OC(=O)c1cccs1)C(=O)NCc1ccco1 (configuration not stated),1.8% (inactive)
3,O=[N+]([O-])c1cc(Cc2ccccc2)cc(C=Nc2ccc(N3CCOCC3)cc2)c1O,38.7% (inactive)
4,CN=c1scc(-c2cccs2)n1/N=C/c1ccccc1O,14.7% (inactive)
5,Fc1cc(F)cc(NC(=S)N2CCC(c3ccccc3)C2)c1 (configuration not stated),-2.1% (inactive)
6,CCCN=Cc1c(CCC)[nH]n(-c2nc3ccccc3s2)c1=O,4.7% (inactive)
7,C/C(=N\N=C\c1ccc(N(C)C)cc1)c1cccc([N+](=O)[O-])c1,-128% (inactive)
8,Cc1cccc2cc(-c3nc4c(C)cccn4c3NCc3ccco3)c(=O)[nH]c12,1.7% (inactive)
9,Oc1ccc(/C=N\Nc2cc(N3CCOCC3)nc(N3CCOCC3)n2)c(O)c1,61.1% (active)
10,O=c1c2ccccc2nc(-c2cccs2)n1-c1cccc2ccccc12,-3.7% (inactive)
11,CC1=NN(c2nc(-c3ccc(C)cc3)cs2)C(=O)C1N=Nc1ccc2ccccc2c1 (configuration not stated),10.1% (inactive)
12,CC(=O)c1ccc(N(C)C)c2c(N(C)C)cccc12,38.5% (inactive)
13,Cc1ccccc1N=Cc1cc2c(cc1[N+](=O)[O-])OCO2,53.3% (active)
14,COc1cccc(NC(=O)c2ccc(NCCCN3CC(C)CC(C)C3)c([N+](=O)[O-])c2)c1 (configuration not stated),-12.8% (inactive)
15,CCOC(=O)c1ccccc1NC(=O)COC(=O)C1=COCCO1,3.8% (inactive)
16,O=C(O/N=C\c1ccc(N2CCOCC2)c([N+](=O)[O-])c1)c1ccc(F)cc1,8% (inactive)
17,COc1ccc(CNC(=O)CN(c2ccccc2)S(=O)(=O)c2ccccc2[N+](=O)[O-])cc1,-11.2% (inactive)
18,Clc1ccc(CNc2ccccc2NCc2ccc(Cl)nc2)cn1,53.8% (active)
19,Cc1ccc(C2C3CN(C(C)C)CC=C3C(C#N)=C(N)C2(C#N)C#N)cc1 (configuration not stated),24.4% (inactive)
20,O=[N+]([O-])c1cc(Cl)c(O)c2ncccc12,32.5% (inactive)
21,O=C(NCC(=O)N1CCCC1)c1cccs1,2% (inactive)
22,COc1cccc(CNc2ccc(S(N)(=O)=O)cc2)c1OC,-2.8% (inactive)
